Common to all, as to assay: NCI-60 one-dose screen, 48 h (100 = growth as untreated, 0 = no growth, -100 = all killed)
One assay has as its system NCI-H23 lung. The settings on record: 10 µM unless noted.
Another assay deals with NCI-H226 lung. The settings on record: 10 µM unless noted.
In another assay the test system is NCI-H322M lung. The following applies: 10 µM unless noted.
Another assay has as its system NCI-H460 lung. The settings on record: 10 µM unless noted.
In another assay the test system is HOP-92 NSCLC. The settings on record: 10 µM.
Another assay relates to NCI-H522 lung. The following applies: 10 µM.
The subject of a further assay is A549/ATCC NSCLC. The settings on record: 10 µM unless noted.
For a further assay, the system named is 786-0 renal. The settings on record: 10 µM unless noted.
The next assay concerns COLO 205 colon. The settings on record: 10 µM unless noted.
A further assay concerns DU-145 prostate. The following applies: 10 µM unless noted.
Another assay relates to K-562 leukemia. The following applies: 10 µM unless noted.
A further assay deals with MALME-3M melanoma. The settings on record: 10 µM unless noted.
A further assay relates to MDA-MB-231 breast. The settings on record: 10 µM unless noted.
The subject of a further assay is RXF 393 renal. The settings on record: 10 µM unless noted.
In a further assay the test system is SF-268 CNS. The settings on record: 10 µM unless noted.
A further assay concerns SF-295 CNS. The settings on record: 10 µM unless noted.
A further assay relates to SF-539 CNS. The following applies: 10 µM unless noted.
A further assay concerns UACC-257 melanoma. The settings on record: 10 µM unless noted.
In a further assay the test system is M14 melanoma. The settings on record: 10 µM unless noted.

Structures are written as SMILES. About 83,000 compounds went through this panel and 20% of them were active in at least one assay; those are over-represented in the sample as a whole.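 For each line, cells grew in 96-well plates with the test compound present at a single concentration for 48 hours.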 A number with no mark means an inactive call. Calls of active or inactive are those of the source. The calls were made as follows: active = growth percent below 10; inactive = the rest.

With `COC1NC(Cl)=C(C#N)C(C#N)(C#N)C1(C)C` (centres undefined), the growth in the assay with NCI-H23 lung is 108%; with NCI-H226 lung, 108%; in the assay on NCI-H322M lung it was 121%; with NCI-H460 lung, 114%; in the assay on HOP-92 NSCLC, 97.2%; in the assay with NCI-H522 lung it was 104%. In addition, the growth is 109% in the assay with A549/ATCC NSCLC; 87.2% with 786-0 renal; 124% in the assay on COLO 205 colon; 94.2% in the assay with DU-145 prostate; 77.1% in the assay on K-562 leukemia; 146% with MALME-3M melanoma. Also, the growth in the assay with MDA-MB-231 breast is 88.6%; in the assay with RXF 393 renal it was 3.25% (active); in the assay on SF-268 CNS, 122%; in the assay with SF-295 CNS it was 115%; in the assay with SF-539 CNS it was 92.3%; in the assay with UACC-257 melanoma, 102%. In the assay on M14 melanoma, the growth is 59.1%.
In the case of `CCCCCCCCC1OC1CCCCCCCC(=O)O` (centres undefined), the growth in the assay on NCI-H23 lung is 100%; with NCI-H226 lung, 92%; in the assay on NCI-H322M lung, 102%; in the assay with NCI-H460 lung it was 99.1%; in the assay with HOP-92 NSCLC it was 87.8%; with NCI-H522 lung it was 97.7%. The growth is 91.9% in the assay with A549/ATCC NSCLC; 100% in the assay with 786-0 renal; 105% with COLO 205 colon; 116% with DU-145 prostate; 116% with K-562 leukemia; 90.1% with MALME-3M melanoma. The growth in the assay on MDA-MB-231 breast is 94.6%; in the assay on RXF 393 renal, 101%; with SF-268 CNS it was 107%; with SF-295 CNS, 97.4%; in the assay on SF-539 CNS it was 93.5%; in the assay on UACC-257 melanoma it was 95.3%. In the assay on M14 melanoma, the growth was 105%.
In the case of `COc1ccc(-c2nc(Nc3nc4ccccc4[nH]3)nc(N)c2C#N)cc1`, the growth with NCI-H23 lung was 100%; in the assay with NCI-H226 lung, 85.4%; in the assay with NCI-H322M lung, 111%; with NCI-H460 lung it was 109%; with HOP-92 NSCLC it was 88.6%; in the assay on NCI-H522 lung, 92.5%. Moreover, the growth in the assay on A549/ATCC NSCLC was 106%; in the assay on 786-0 renal, 102%; in the assay with COLO 205 colon, 81.4%; in the assay with DU-145 prostate, 108%; in the assay on K-562 leukemia it was 97.2%; in the assay on MALME-3M melanoma, 106%. The growth is 91.9% with MDA-MB-231 breast; 134% in the assay on RXF 393 renal; 99% in the assay with SF-268 CNS; 114% in the assay with SF-295 CNS; 97.2% in the assay with SF-539 CNS; 108% with UACC-257 melanoma. Further, the growth in the assay with M14 melanoma was 99.5%.
Regarding `Cc1c(CN(C)C)cc(C(C)C)cc1C(C)C`, the growth in the assay on MALME-3M melanoma is 124%.
`C=CCN(C)C`: in the assay with MALME-3M melanoma, the growth was 111%.
For `C=CCSc1nnc(COc2ccc3c(C)c(Cc4ccccc4)c(=O)oc3c2C)o1`, the growth in the assay on NCI-H23 lung was 102%; with NCI-H226 lung, 95%; with NCI-H322M lung, 99.2%; in the assay with NCI-H460 lung, 103%; with HOP-92 NSCLC, 100%; in the assay with NCI-H522 lung it was 81.8%. Further, the growth in the assay with A549/ATCC NSCLC is 101%; in the assay with 786-0 renal, 102%; in the assay with DU-145 prostate, 106%; in the assay on K-562 leukemia it was 96.2%; in the assay on MALME-3M melanoma, 108%; in the assay on MDA-MB-231 breast it was 104%. Moreover, the growth with RXF 393 renal is 114%; with SF-268 CNS it was 101%; in the assay on SF-295 CNS, 99.9%; in the assay with SF-539 CNS it was 101%; in the assay with UACC-257 melanoma it was 102%; in the assay on M14 melanoma it was 102%.
Turning to `Cc1c(Cc2ccccc2)c(=O)oc2c(C)c(OCc3n[nH]c(=S)o3)ccc12`, the growth with NCI-H23 lung is 57.7%; in the assay on NCI-H226 lung, 84.8%; in the assay on NCI-H322M lung, 63.8%; with NCI-H460 lung, 3.31% (active); in the assay with HOP-92 NSCLC, 57.8%; in the assay on NCI-H522 lung it was 61%. Further, the growth was 26.9% in the assay with A549/ATCC NSCLC; 68.9% in the assay on 786-0 renal; 19.4% in the assay with DU-145 prostate; 71.6% with K-562 leukemia; 48.7% in the assay on MALME-3M melanoma; 80.7% in the assay with MDA-MB-231 breast. The growth in the assay with RXF 393 renal was 98.8%; in the assay with SF-268 CNS, 75.9%; in the assay on SF-295 CNS, 77%; with SF-539 CNS, 92.1%; in the assay on UACC-257 melanoma it was 88%; in the assay on M14 melanoma, 99.3%.
`COc1ccc(C(=O)CN2C(=O)NC(c3ccccc3)(c3ccccc3)C2=O)cc1`: the growth with NCI-H23 lung was 103%; in the assay on NCI-H226 lung, 93.2%; in the assay on NCI-H322M lung it was 110%; in the assay with NCI-H460 lung it was 102%; in the assay with HOP-92 NSCLC, 71.5%; with NCI-H522 lung it was 96.5%. The growth is 103% in the assay on A549/ATCC NSCLC; 109% with 786-0 renal; 115% in the assay with COLO 205 colon; 116% in the assay with DU-145 prostate; 108% with MALME-3M melanoma; 106% with MDA-MB-231 breast. In addition, the growth was 105% with RXF 393 renal; 101% with SF-268 CNS; 98.8% in the assay with SF-295 CNS; 92.9% with SF-539 CNS; 98.7% in the assay on UACC-257 melanoma; 103% with M14 melanoma.
On to `N=C(N)c1ccc(-c2ccc(-c3ccc(Cl)cc3)s2)s1`, for which the growth in the assay on NCI-H23 lung was -69.9% (active); in the assay on NCI-H226 lung, -53.3% (active); in the assay with NCI-H322M lung, -74.9% (active); in the assay with NCI-H460 lung, -66.2% (active); with HOP-92 NSCLC, -71.6% (active); in the assay on NCI-H522 lung, -2.36% (active). In addition, the growth is -69.1% (active) in the assay with A549/ATCC NSCLC; -62.6% (active) in the assay with 786-0 renal; -87.8% (active) in the assay with DU-145 prostate; -45.8% (active) with K-562 leukemia; -29.9% (active) in the assay on MALME-3M melanoma; -80.5% (active) in the assay on MDA-MB-231 breast. Moreover, the growth in the assay on RXF 393 renal is -85% (active); with SF-268 CNS it was -68.6% (active); in the assay on SF-295 CNS, -68.8% (active); in the assay on SF-539 CNS, -86.7% (active); in the assay on UACC-257 melanoma it was -37.7% (active); with M14 melanoma it was -72.7% (active).
With `O=C(Nc1cccc2[nH]c(C(F)(F)F)nc12)c1ccc(F)cc1`, the growth in the assay on NCI-H23 lung is 83.7%; in the assay with NCI-H226 lung it was 86.1%; in the assay with NCI-H322M lung it was 101%; in the assay with NCI-H460 lung, 55%; with HOP-92 NSCLC it was -9.1% (active); with NCI-H522 lung, 51.3%. The growth in the assay with A549/ATCC NSCLC was 72.8%; in the assay with 786-0 renal it was 91.9%; in the assay with DU-145 prostate, 88.3%; in the assay with K-562 leukemia it was 24.8%; in the assay with MALME-3M melanoma, 74%; in the assay on MDA-MB-231 breast it was 83.7%. Further, the growth with RXF 393 renal was 88%; with SF-268 CNS, 86.1%; in the assay with SF-295 CNS it was 86.6%; with SF-539 CNS it was 80%; in the assay on UACC-257 melanoma, 89.7%; in the assay on M14 melanoma, 92%.

For the origin of these results see PubChem BioAssay (NCI).
